From PubChem BioAssay (Tox21)
Inconclusive results are not listed. The source made the active and inactive calls. Unless noted, calls follow the shape of the dose curve; as a rule, active = well fitted curve in the direction sought with a large enough effect in the repeat runs; inconclusive = weak or mixed curves; inactive = no such curve, though single readings can be large; an effect the other way counts as inactive or inconclusive.

Assays:
[1] = qHTS assay for small molecule agonists of the p53 signaling pathway (AID 651631; calls by dose curve; also: nearly all actives have a fitted effect of over 15% in size)
Method in brief: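 We treat p53RE-bla HCT-116 cells with compounds for 16 h at 37 °C, add LiveBLAzer B/G FRET substrate for 2 h at room temperature, and measure fluorescence intensity.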

[2] = qHTS assay for small molecules that induce genotoxicity in human embryonic kidney cells expressing luciferase-tagged ATAD5 (AID 651632); also: nearly all actives have a fitted effect of over 15% in size
Method in brief: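 Quantitative HTS in HEK293T expressing luciferase-tagged ATAD5, whose levels rise upon DNA damage. Exposure ran 16 hr at 37C and 5% CO2, with luminescence read 30 min after Amplite addition at room temperature.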

[3] = qHTS assay for small molecule agonists of the p53 signaling pathway - cell viability (AID 651633; calls by dose curve;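 also: p53RE-bla HCT reporter cells with a stable beta-lactamase p53 reporter; series mostly up to about 83 µM; nearly all actives have a fitted effect of over 30% in size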)
Method in brief: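 p53RE-bla cells were treated with compound for 16 hours at 37 C. Cytotoxicity was then measured as CellTiter-Glo luminescence after 30 min at room temperature.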

[4] = qHTS assay for small molecules that induce genotoxicity in human embryonic kidney cells expressing luciferase-tagged ATAD5 - cell viability (AID 651634; calls by dose curve; also: nearly all actives have a fitted effect of over 25% in size)
Method in brief: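 After 15.5 hr incubation with compound at 37C, 5% CO2, HEK293T ATAD5-luciferase cells received CellTiter-Fluor reagent; fluorescence intensity was quantified following 30 min at 37C.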

[5] = qHTS assay for small molecule disruptors of the mitochondrial membrane potential - cell viability (AID 720634; calls by dose curve;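 also: human HepG2 liver cancer cells; series mostly up to about 83 µM; nearly all actives have a fitted effect of over 20% in size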)
Method in brief: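 ATP-based luminescent viability readout (CellTiter-Glo, 30 min, room temperature) in HepG2 cells multiplexed with the m-MPI membrane potential dye; compound exposure lasted 1 hr at 37 C.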

[6] = qHTS assay for small molecule disruptors of the mitochondrial membrane potential (AID 720635)
Method in brief: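 HepG2 cells exposed to compound 1 hr at 37C, then Mito-MPS dye 30 min. Ratio read of aggregate (540/590 nm) versus monomer (490/535 nm) fluorescence.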

[7] = qHTS assay to test for compound auto fluorescence at 590 nm (red) in HepG2 cells (AID 720674)
Method in brief: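 Seeding: 2,000 HepG2 cells/well, MEM/10% FBS, overnight 37 C. Dosing: compound vs DMSO. Incubation: 1 hr, 37 C, 5% CO2. Read: fluorescence 540 ex/590 em, Rose Bengal sodium as red reference.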

[8] = qHTS assay to test for compound auto fluorescence at 535 nm (green) in HepG2 cells (AID 720675)
[9] = qHTS assay to test for compound auto fluorescence at 460 nm (blue) in HEK293 cells (AID 720678)
Method in brief: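 Auto fluorescence in the blue band was quantified as triamterene equivalency. HEK293 cells were seeded at 2,000/well, dosed after a 4-5 hr attachment, and kept overnight at 37C before the 405/460 nm reading.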

[10] = qHTS assay to test for compound auto fluorescence at 590 nm (red) in HEK293 cells (AID 720679)
Method in brief: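 Autofluorescence equivalency to Rose Bengal sodium, 540/590nm, in HEK293 cells exposed overnight to 23 nL compound per well.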

[11] = qHTS assay to test for compound auto fluorescence at 535 nm (green) in HEK293 cells (AID 720680)
[12] = qHTS assay to test for compound auto fluorescence at 460 nm (blue) in HEK293 cell free culture (AID 720681)
Method in brief: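 Compounds were added to cell-free DMEM with 10% FBS and fluorescence read directly. The blue channel used 405 nm excitation and 460 nm emission, with triamterene as the reference fluorophore.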

[13] = qHTS assay to test for compound auto fluorescence at 535 nm (green) in HEK293 cell free culture (AID 720682)
Method in brief: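 Green-channel intensity (Ex/Em 485/535 nm) was recorded from compound-treated wells containing only DMEM with 10% FBS. Fluorescein provided the equivalency standard.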

[14] = qHTS assay to test for compound auto fluorescence at 590 nm (red) in HEK293 cell free culture (AID 720683)
Method in brief: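 Cell-free wells of DMEM with 10% FBS received compound, and intrinsic fluorescence was read at excitation/emission 540/590 nm. Values expressed as equivalence to Rose Bengal sodium.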

[15] = qHTS assay to test for compound auto fluorescence at 590 nm (red) in HepG2 cell free culture (AID 720684)
Method in brief: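 Auto fluorescence equivalency versus Rose Bengal sodium, red channel Ex/Em 540/590 nm; compounds in cell-free MEM/10% FBS; DMSO vehicle control.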

[16] = qHTS assay to test for compound auto fluorescence at 460 nm (blue) in HepG2 cell free culture (AID 720685)
Method in brief: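 Cell-free plates of MEM plus 10% FBS received 23 nL compound or DMSO vehicle; blue-channel (405/460 nm) intensity scored against triamterene as reference fluorophore.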

[17] = qHTS assay to test for compound auto fluorescence at 535 nm (green) in HepG2 cell free culture (AID 720686)
[18] = qHTS assay to test for compound auto fluorescence at 460 nm (blue) in HepG2 cells (AID 720687)
Method in brief: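 HepG2 cells in MEM with 10% FBS, attached overnight at 37 C, were exposed to compound or DMSO for 1 hr at 37 C, 5% CO2. Blue fluorescence was read at 405/460 nm, with triamterene as reference fluorophore.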

[19] = target: Glucocorticoid receptor (Homo sapiens) (UniProt P04150); assay: qHTS assay to identify small molecule agonists of the glucocorticoid receptor (GR) signaling pathway (AID 720691; active = well fitted activation curve with a large enough effect in the signal ratio in the repeat runs, not every such curve was filed as active; the % refers to the signal ratio)
Chain of Glucocorticoid receptor (Homo sapiens) (P04150 whole entry, looked up): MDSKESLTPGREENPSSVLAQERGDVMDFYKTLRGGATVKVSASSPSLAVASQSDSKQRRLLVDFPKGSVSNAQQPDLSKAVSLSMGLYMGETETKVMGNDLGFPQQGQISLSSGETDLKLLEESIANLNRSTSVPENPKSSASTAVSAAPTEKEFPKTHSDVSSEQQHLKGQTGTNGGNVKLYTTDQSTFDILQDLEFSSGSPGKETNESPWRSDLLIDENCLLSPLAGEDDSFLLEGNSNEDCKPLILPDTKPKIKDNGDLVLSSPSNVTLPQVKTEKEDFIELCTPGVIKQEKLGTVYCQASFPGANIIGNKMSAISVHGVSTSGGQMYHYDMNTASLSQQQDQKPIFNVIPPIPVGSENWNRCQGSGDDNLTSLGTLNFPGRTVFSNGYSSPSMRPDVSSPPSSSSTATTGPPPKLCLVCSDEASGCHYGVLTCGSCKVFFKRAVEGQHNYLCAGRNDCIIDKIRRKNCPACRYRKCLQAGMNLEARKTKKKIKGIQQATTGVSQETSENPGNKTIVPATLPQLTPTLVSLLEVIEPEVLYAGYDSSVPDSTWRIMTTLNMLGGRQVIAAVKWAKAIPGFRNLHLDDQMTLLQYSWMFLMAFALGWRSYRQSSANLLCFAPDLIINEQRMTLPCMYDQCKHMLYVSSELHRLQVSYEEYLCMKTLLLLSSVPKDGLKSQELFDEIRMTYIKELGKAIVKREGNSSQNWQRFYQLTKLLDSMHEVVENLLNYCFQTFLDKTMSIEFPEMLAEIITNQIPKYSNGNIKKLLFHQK
Method in brief: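 Cells: GR-bla HeLa, endogenous GR with stably integrated GRE-beta-lactamase reporter. Treatment 18 h, 37 C, compounds delivered in DMSO. Detection via LiveBLAzer B/G FRET substrate, 2 h RT, fluorescence intensity.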

[20] = target: Glucocorticoid receptor (Homo sapiens) (UniProt P04150); assay: qHTS assay to identify small molecule antagonists of the glucocorticoid receptor (GR) signaling pathway (AID 720692; active = well fitted inhibition curve with a large enough effect in the signal ratio in the repeat runs, not every such curve was filed as active; the % refers to the signal ratio)
Method in brief: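 Quantitative HTS in antagonist format: HeLa cells expressing endogenous GR and a stably integrated GRE-bla reporter, stimulated with 5 nM dexamethasone (final) alongside test compounds for 18 h.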
% is scaled to controls: 0 for no effect and ±100 for the full control effect.

C=C(C)CCl
inactive: activation [1] -2.09% [at 8.3 µM] | outcome [2] | outcome [3] | outcome [4] | Potency [5] | Potency [6] | outcome [7] | outcome [8] | outcome [9] | outcome [10] | outcome [11] | outcome [12] | outcome [13] | outcome [14] | outcome [15] | outcome [16] | outcome [17] | outcome [18] | outcome [19] | Potency [20]

CCOP(=S)(OCC)Oc1cnc2ccccc2n1
inactive: outcome [1] | outcome [2] | outcome [3] | outcome [4] | outcome [7] | outcome [8] | outcome [9] | outcome [10] | outcome [11] | outcome [12] | outcome [13] | outcome [14] | outcome [15] | outcome [16] | outcome [17] | outcome [18] | outcome [19] | Potency [20]

CC(=O)C=C(C)C
inactive: outcome [2] | outcome [4] | Potency [5] | Potency [6] | outcome [7] | outcome [8] | outcome [9] | outcome [10] | outcome [11] | outcome [12] | outcome [13] | outcome [14] | outcome [15] | outcome [16] | outcome [17] | outcome [18] | outcome [19] | Potency [20]

Cc1ccc(N)cc1N
inactive: outcome [1] | outcome [2] | outcome [3] | outcome [4] | Potency [5] | outcome [7] | outcome [8] | outcome [10] | outcome [11] | outcome [13] | outcome [14] | outcome [15] | outcome [16] | outcome [17] | outcome [19] | Potency [20]

CC(C#N)CCC#N (centres undefined)
inactive: outcome [1] | outcome [2] | outcome [3] | outcome [4] | outcome [7] | outcome [8] | outcome [9] | outcome [10] | outcome [11] | outcome [12] | outcome [13] | outcome [14] | outcome [15] | outcome [16] | outcome [17] | outcome [18] | outcome [19] | Potency [20]

O=C1CCCN1
inactive: outcome [2] | outcome [3] | outcome [4] | Potency [5] | Potency [6] | outcome [7] | outcome [8] | outcome [9] | outcome [10] | outcome [11] | outcome [12] | outcome [13] | outcome [14] | outcome [15] | outcome [16] | outcome [17] | outcome [18] | outcome [19] | Potency [20]
